Assay results as given in the supplement of paper PMC6555819.

Experiments:
Test in all cases: PBM binding z-score (relative to random genomic background probes); higher = stronger binding; sequences stand for … in GC…GCGATTGACAGCGTAGAATGAAGG
[1] = test system: PPARg:RXRa DBDmut IVT, anti-RXR (DBD mutation: RXRa K156A/R161A, NR concentration 270 nM, RXRa partner concentration 90 nM)
In short: (§1)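 Custom Agilent 4×180K protein-binding microarrays carried double-stranded probes. Their 34-nt variable regions held direct-repeat seeds, single-nucleotide variants, half-site ablations and random human genomic background sequences. Arrays were incubated 1 h with ligand-free nuclear receptor dimers in PBS pH 7.4, 2% milk, 0.02% Triton X-100, 1 mM DTT, 0.2 mg/mL BSA and 0.4 mg/ml salmon testes DNA. Antibodies against each partner (one per run) detected binding, and scanned fluorescence was regression-normalized. Binding z-scores use random background probes as reference.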

[2] = test system: PPARg:RXRa IVT, anti-PPARg (NR concentration 270 nM, RXRa partner concentration 90 nM)
In short: as §1

[3] = test system: PPARg DBDmut:RXRa IVT, anti-PPARg (DBD mutation: PPARg1 K132A/R137A, NR concentration 270 nM, RXRa partner concentration 90 nM)
In short: as §1

[4] = test system: PPARg DBDmut IVT, anti-PPARg (DBD mutation: PPARg1 K132A/R137A, NR concentration 270 nM)
In short: as §1

[5] = test system: PPARg homodimer (NR concentration 180 nM)
In short: as §1

[6] = test system: PXR:RXRa (NR concentration 270 nM, RXRa partner concentration 90 nM)
In short: as §1

[7] = test system: PXR homodimer (NR concentration 270 nM)
In short: as §1

[8] = test system: RARa:RXR (NR concentration 270 nM, RXRa partner concentration 90 nM)
In short: as §1

[9] = test system: RARa homodimer (NR concentration 270 nM)
In short: as §1

[10] = test system: RARb:RXRa (NR concentration 270 nM, RXRa partner concentration 90 nM)
In short: as §1

Row | Sequence | PBM binding z-score [1] | PBM binding z-score [2] | PBM binding z-score [3] | PBM binding z-score [4] | PBM binding z-score [5] | PBM binding z-score [6] | PBM binding z-score [7] | PBM binding z-score [8] | PBM binding z-score [9] | PBM binding z-score [10]
1 | GCTAGTTGGTCGGTAAAAGGTCACACACCGGTCG | 0.248 | 3.4 | 0.279 | 0.356 | 3.46 | 4.78 | 1.24 | 5.17 | 1.42 | 4.08
2 | CCTACTGGGCCACGAAAGGTCTTTGATTCAGTGA | 4.89 | 5.29 | 0.279 | -0.311 | 0.598 | 0.109 | -0.43 | 0.284 | -0.304 | 0.791
3 | TTACCAAGGTGCGCTGAGGTCGTTGATCCAACTC | -0.264 | 0.111 | -0.817 | -0.343 | -0.175 | 2.58 | 1.74 | 1.4 | -0.803 | 0.681
4 | GCTTACGGGTCAAAGGCTATAGCATGAATAGAAT | 3.78 | 4.33 | 0.463 | 0.898 | 1.36 | 3.22 | 0.0124 | 4.4 | -0.0609 | 3.69
5 | CAGCCTAGGTCATGGCCAGTATAGGAGGAACGTT | 2.64 | 2.68 | -0.045 | -0.826 | 1.72 | 1.53 | -0.702 | 2.45 | 0.132 | 3.99
6 | CCTATTAGTTGACCATAAGGGCAACCGGAGCTCG | 0.164 | 0.489 | -0.0255 | 0.00899 | 1.98 | 0.686 | 0.931 | 0.893 | 2.04 | 1.72
7 | CCTCAGAGGACAGAAGGTCAGAGCTGTCCGCTTT | 0.0276 | 0.424 | -0.801 | -2.11 | 1.69 | 1.66 | -0.179 | 2.01 | 0.177 | 3.41
8 | TCATATAGGTAATACAGGTGGAAGTCGGCATCTA | 4.03 | 2.31 | 1.36 | 0.905 | 0.801 | 0.571 | 0.602 | 0.763 | 1.5 | 0.515
9 | CCTTACGGGTCACTGACAGGTTATTGCATTTGGA | 3.48 | 3.61 | 0.525 | 0.563 | 2.74 | 3.89 | 0.344 | 4.51 | 0.71 | 4.04
10 | CCTACTGGGCCAAAAAGGTCATGGATGCCGATAA | 3.31 | 4.16 | 0.474 | -0.298 | 4.05 | 4.81 | 0.732 | 5.53 | 1.87 | 4.27
11 | AATACAGGGTCATCCTAGGCCAGAGTACGCACAG | 2.5 | 4.16 | 1.89 | 1.39 | 2.39 | 5 | 0.711 | 4.8 | 1.41 | 4.46
12 | ATCTGTAGGTAACAAGTTCAGTGAAAGAGAGGAC | 2.85 | 2.64 | 1.31 | 0.975 | 1.16 | 1.58 | 0.906 | 1.16 | 0.818 | 1.63
13 | ACTAGCAGGCCAAGGGTCACTCACGATTAGTCCG | 1.04 | 3.8 | 0.074 | -0.149 | 1.92 | 3.09 | -0.277 | 3.55 | 0.389 | 3.45
14 | GAAACAGGGTCAGCTAGAGGCCAGAGTATGGAAA | 2.53 | 3.11 | 0.33 | -0.985 | 3.56 | 3.46 | -0.0723 | 4.93 | 0.262 | 4.14
15 | GATACAGGGTAAAGGCCAGAGTACGCGTATTGAT | 1.02 | 2.64 | 0.254 | -0.000144 | 0.5 | 0.017 | -0.0145 | 0.137 | -0.111 | 1.18
16 | AGTCATAGTTCAGGACGAGGTAACGTAAAGCACG | -0.922 | 0.674 | 0.901 | 0.714 | 0.947 | 1.13 | 0.0157 | 1.31 | 0.185 | 2.59
17 | GCTCCGAGGACAAGGTCAGAGCTTTGTCCGTAGA | 0.525 | 0.632 | -1.51 | -1.01 | 0.305 | 1.55 | -0.543 | 1.76 | -0.762 | 3.33
18 | TATACATGGTCAAAGGCCAGAGTACGAATGTCGA | -0.282 | 1.86 | 1.66 | 0.812 | 0.786 | 0.255 | 0.252 | 0.943 | 0.241 | 1.6
19 | TCTTGTACATCAAAGGTTAAGAAAGCCGAAGCCT | 1.6 | 1.77 | 1.53 | 0.483 | 1.01 | 1.73 | 0.178 | 2.66 | 0.601 | 2.15

Row | Sequence | PBM binding z-score [1] | PBM binding z-score [2] | PBM binding z-score [3] | PBM binding z-score [4] | PBM binding z-score [5] | PBM binding z-score [6] | PBM binding z-score [7] | PBM binding z-score [8] | PBM binding z-score [9] | PBM binding z-score [10]
20 | TCGAGTAGGTTACCTATGGGGCATTCAGCTTTCT | 2.71 | 2.51 | -0.176 | -0.57 | -0.445 | 0.0182 | -0.655 | 0.469 | -0.643 | 0.753
21 | AGTCAAAGTTAACTAGGTAACGTAAGATTCAGCT | 3.88 | 4.72 | 1 | 1.26 | 0.27 | -0.0411 | -0.0667 | 0.226 | 0.167 | 0.61
22 | TGAATGAGGTTATAAGATCAGGAAACGTTGCAAA | 0.583 | 1.52 | 0.845 | 1.12 | 0.661 | 0.789 | 0.0316 | 1.46 | 0.238 | 1.15
23 | AGAATGAGGTTATTAAGATCAGGCAATTGCGGTC | 2.95 | 2.56 | 0.272 | 0.448 | 0.366 | 1.2 | 0.322 | 1.47 | 0.167 | 1.33
24 | CATACTAGGTCACCGGAAGGTCAAAGTCCGCATG | 7.07 | 8.03 | 4.35 | 1.99 | 7.45 | 5.88 | 2.1 | 7.25 | 2.75 | 5.21
25 | ATATGTAGGTTATGGGGTCATTCAGTTTGCGCAT | 7.59 | 7.35 | 1.83 | 2.58 | 3.35 | 6.12 | 11.7 | 6.45 | 2.37 | 3.54
26 | ATCTCTAGGTAACAAGTTCAGAGAAAGAGAGGAC | 2.92 | 2.66 | 0.959 | 2.27 | 0.923 | 1.59 | 1.6 | 1.1 | 1.3 | 1.53
27 | ATCTCTAGGTAAAGATAGTTCAGTTAATGCAAAT | 2.3 | 1.96 | 0.842 | 0.769 | 1.02 | 1.26 | 0.841 | 0.925 | 1.28 | 0.672
28 | CCTTACGAGTCACGAGGTTATAGCACGACGAGCG | 0.274 | 0.318 | 0.557 | 0.13 | 1.26 | 1.25 | 0.811 | 1.79 | 1.56 | 0.971
29 | TCTAGTGGGTCACGGAGGTCACACACGACGGGTA | 7.01 | 7.92 | 1.74 | 0.78 | 4.58 | 5.92 | 5.35 | 6.43 | 2.44 | 4.78
30 | CGAACTAGGTCAAGGACAATGAATCTCCGCACGC | 8.3 | 8.44 | 2.51 | 1.02 | 2.03 | 1.31 | 0.478 | 1.99 | -0.186 | 3.99
31 | AGTCAAAGTTCACAAGGTAACGTAAGATTCAGCT | 0.681 | 3.67 | 1.19 | 0.956 | 3.05 | 4.78 | 2.84 | 4.51 | 2.08 | 4.82
32 | GCGACTGGGGCATCAGCAGATTACCATAACTTAA | 4 | 2.69 | 0.0111 | -0.326 | -0.0673 | -0.385 | -0.328 | -0.267 | 0.336 | 0.39
33 | AGAATGAGGTTATCAAAGATCAGGGAAACGCTTG | 2.98 | 2.51 | 1.56 | 0.266 | 0.544 | 1.25 | 0.0151 | 1.6 | 0.154 | 1.33
34 | CGAACGAGGGCATGATTTGATAGCAAATGCCGAT | 2.59 | 1.81 | -0.0165 | -0.269 | -0.834 | 0.0992 | -0.377 | 0.0639 | -0.507 | 1.78
35 | CGTCCAAGGCCAAGGTCAGTGAAAGAGACTCGAA | 0.486 | 0.991 | -1.04 | -1.54 | 1.05 | 1.53 | 0.261 | 2.04 | 0.342 | 3.58
36 | CGTCAAAGTTCACGGTAACGTAACAGAAAGCAGC | 0.827 | 2.31 | 0.983 | 0.91 | 2.72 | 4.93 | 2.72 | 4.67 | 1.67 | 5.25
37 | ATATGTAGGTTAGCTGGTGTCATTCAGACTAGGC | 6.77 | 6.16 | 2.14 | 1.6 | 1.06 | 1.65 | 0.392 | 1.44 | 0.23 | 0.987
38 | CCGACTGGCGCAAGGTTACCATAACGCACAGCCA | 0.00884 | -0.432 | -1.08 | -0.725 | 0.0939 | 0.262 | -0.271 | 0.604 | -0.0192 | 0.871
